Molecules are shown by their SMILES. Values joined by “and” are separate entries in the source; they are usually repeats but may differ in a detail not shown here. Equal entries are not always repeated. Results filed as inconclusive are left out. Where a call stands in place of a potency, no number is given. Active and inactive are the calls of the source. The call rests on the fitted dose curve; in most records, active means well fitted cell-killing curve with a large enough effect; inconclusive means small, poorly fitted or top-dose-only effect; inactive means flat fitted curve, though single readings scatter.

29 compounds from PubChem BioAssay (NCATS) can be followed below.
Potency means the concentration at half of the fitted maximal effect.

The test can be described thus: Cell Viability - LYMP2-014 (AID 983). Further: nearly all actives have a fitted effect of over 50% in size. The following applies: LYMP2-014 lymphoblastoid cells, viability qHTS; series mostly up to 92.2 µM. From the text:
NIH Chemical Genomics Center [NCGC]
NIH Molecular Libraries Screening Centers Network [MLSCN]
National Institutes of Environmental Health Sciences [NIEHS]
National Toxicology Program [NTP]
We have developed a 1536-well cell-based assay for quantitative high throughput screening (qHTS) against a number of cell lines to determine in vitro cytotoxicity of small molecules. This particular assay uses a human lymphoblastoid cell line (LYMP2-014) purchased from Coriell Institute for Medical Research.
NCGC Assay Protocol Summary:
The CellTiter-Glo luminescent cell viability assay (Promega) is a homogeneous method to measure the number of viable cells in culture. The end point readout of this assay is based on quantitation of intracellular ATP, an indicator of metabolic activity, using the luciferase reaction. Luciferase catalyzes the oxidation of beetle Luciferin to oxyluciferin and light in the presence of ATP. The luminescent signal is proportional to amount of ATP present.
Using the CellTiter-Glo luminescent cell viability assay, the amount of cellular ATP was measured in the lymphoblastoid cell line with complete culture medium following compound treatment for 24 hours. The assay was performed in opaque white Kalypsys 1536-well plates. In the screen, tetraoctylammonium bromide was used as positive control. Library compounds were measured for their ability to cause acute toxicity in the cell line, as reflected by a decrease in intracellular ATP levels, in a concentration-dependent manner. […] AC50 values were determined from concentration-response data modeled with the standard Hill equation.
qHTS protocol for CellTiter Glo lymphoblastoid cellular assay
[Step] [Parameter] [Value] [Description]
1. Reagent; 5 uL; 2500 lymphoblastoid cells/well
2. Time; 5 hr; 37 C incubation
4. Controls; 23 nL; Tetraoctylammonium bromide 6.4pM to 92 uM
5. Time; 24 hr; 37 C incubation
6. Reagent; 5 uL; CellTiter Glo reagent
7. Time; 30 min; Room Temperature
8. Detection; Luminescence; Viewlux plate reader
Keywords: cell viability, cytotoxicity, lymphoblastoid cell line, luminescence, NTPHTS, NTPHTS_NCGC, NIEHS, DSSTox, MLSMR, MLSCN, NIH Roadmap, qHTS, NCGC
With `C=CCN=C=S`, the Potency entry was “inactive”.

On to `Clc1ccccc1Cl`, for which the Potency result was “inactive”.

For `O=CC=O`, the Potency result was “inactive”.

Consider `CC(C)Nc1ccc(Nc2ccccc2)cc1`, for which the Potency is 39.8 µM (active).

Regarding `ClC(Cl)(Cl)Cl`, the Potency entry was “inactive”.

`O=Cc1ccco1`: the Potency result was “inactive”.

With `CCOC(=O)c1ccccc1C(=O)OCC`, the Potency entry is “inactive”.

`C[C@]12CCC(=O)C[C@@H]1CC[C@@H]1[C@@H]2CC[C@]2(C)[C@@H](O)CC[C@@H]12`: the Potency entry was “inactive”.

On to `O=C/C=C/c1ccccc1`, for which the Potency entry was “inactive”.

As to `O=C1C2CC=CCC2C(=O)N1SC(Cl)(Cl)Cl` (centres undefined), the Potency was 5.01 µM (active) and 6.31 µM (active).

For `COC1=CC(=O)O[C@@H](/C=C/c2ccccc2)C1`, the Potency entry was “inactive”.

As to `[Cl-].[Cl-].[Hg+2]`, the Potency was 12.6 µM (active).

On to `O=C1C=CC(=O)C=C1`, for which the Potency result was “inactive”.

In the case of `Oc1cc(Cl)c(Cl)cc1Cl`, the Potency result is “inactive”.

With `S=C=S`, the Potency result was “inactive”.

On to `O=[N+]([O-])c1ccc(F)c([N+](=O)[O-])c1`, for which the Potency result was “inactive”.

Turning to `ClC=C(Cl)Cl`, the Potency result was “inactive”.

In the case of `[O]=[Cr](=[O])([OH])[O][Cr](=[O])(=[O])[OH]`, the Potency is 12.6 µM (active) and 15.8 µM (active) and 10 µM (active).

Turning to `O=C1CCO1`, the Potency result is “inactive”.

Regarding `CCCCCl`, the Potency result is “inactive”.

Turning to `C[C@H]1CC[C@@H]2[C@@H](C)[C@H]3[C@H](C[C@H]4[C@@H]5CC=C6CC(O[C@@H]7O[C@H](CO)[C@H](O)[C@H](O[C@@H]8O[C@H](CO)[C@@H](O)[C@H](O)[C@H]8O)[C@H]7O[C@H]7O[C@@H](C)[C@H](O)[C@@H](O)[C@H]7O)CC[C@]6(C)[C@H]5CC[C@]34C)N2C1` (some centres undefined), the Potency was 50.1 µM (active).

For the compound `O=C(O)C(Cl)(Cl)Cl`, the Potency result is “inactive”.

Turning to `CC(C)CCON=O`, the Potency result is “inactive”.

On to `O=[N+]([O-])c1ccccc1`, for which the Potency entry is “inactive”.

With `CCCCCCCCOC(=O)c1ccccc1C(=O)OCCCCCCCC`, the Potency result was “inactive”.

Regarding `COc1ccc2c(c1OC)C(=O)OC2C1c2cc3c(cc2CCN1C)OCO3` (centres undefined), the Potency entry is “inactive”.

As for `C[C@H]1CCC[C@H](O)CCCCCc2cc(O)cc(O)c2C(=O)O1`, the Potency entry is “inactive”.

Turning to `NNC(N)=O`, the Potency entry is “inactive”.

As for `[O]=[Cd]`, the Potency result is “inactive”.
